Measurements taken from PubChem BioAssay (Tox21).
Records with an inconclusive call do not appear. Values without a mark were called inactive. Unless noted, calls come from the whole dose curve.
% is set by controls: 0 for no effect and ±100 for the full control effect.

System: not listed separately
Experiment: qHTS assay to identify small molecule agonists of the peroxisome proliferator-activated receptor delta (PPARd) signaling pathway - cell viability counter screen (AID 743211; active = well fitted cell-killing curve with a large enough effect in the repeat runs; note: nearly all actives have a fitted effect of over 55% in size)
Settings: PPARd-bla HEK293H viability, CellTiter-Glo luminescence, 17 h; series mostly up to 62.6 µM; activity change, negative = cytotoxicity: at the top concentration
How it was run: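 Tox21 library compounds, delivered in DMSO, were incubated 17 h with PPARd-bla HEK293H cells; cytotoxicity was taken from CellTiter-Glo luminescence read 30 min after reagent addition.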
For `OC(CCN1CCCCC1)(c1ccccc1)C1CCCCC1` (stereo unspecified), the “activity change, negative = cytotoxicity” value was -18.9%. In the case of `CC(=O)[C@@]1(O)CC[C@H]2[C@@H]3C[C@H](C)C4=CC(=O)CC[C@]4(C)[C@H]3CC[C@@]21C`, the “activity change, negative = cytotoxicity” value is reported as -0.483%. In the case of `CC(C)(C)C(=O)OCOP(=O)(COCCn1cnc2c(N)ncnc21)OCOC(=O)C(C)(C)C`, the “activity change, negative = cytotoxicity” value is reported as -21.8%. For `N#Cc1c(F)cccc1F`, the “activity change, negative = cytotoxicity” value was 4.67%.

Target: Peroxisome proliferator-activated receptor delta (Homo sapiens) (UniProt Q03181)
Sequence (Q03181 whole entry, looked up): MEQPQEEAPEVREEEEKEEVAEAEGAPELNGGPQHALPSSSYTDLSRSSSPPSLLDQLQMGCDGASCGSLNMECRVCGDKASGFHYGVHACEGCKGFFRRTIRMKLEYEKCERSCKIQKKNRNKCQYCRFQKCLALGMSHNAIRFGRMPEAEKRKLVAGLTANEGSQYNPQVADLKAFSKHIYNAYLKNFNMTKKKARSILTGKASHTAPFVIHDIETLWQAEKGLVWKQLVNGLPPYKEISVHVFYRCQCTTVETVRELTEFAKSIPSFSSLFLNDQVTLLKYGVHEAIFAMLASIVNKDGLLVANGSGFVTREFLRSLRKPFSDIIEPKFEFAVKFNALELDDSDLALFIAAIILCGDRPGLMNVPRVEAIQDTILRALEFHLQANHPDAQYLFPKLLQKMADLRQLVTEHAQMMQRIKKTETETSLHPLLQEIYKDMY
Experiment: qHTS assay to identify small molecule agonists of the peroxisome proliferator-activated receptor delta (PPARd) signaling pathway (AID 743212);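 note: HEK293H cells with PPARd UAS beta-lactamase reporter GeneBLAzer system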
Settings: HEK293H PPARd-UAS-bla, beta-lactamase FRET ratio, 17 h; series mostly up to 62.6 µM; activation: at the top concentration
How it was run: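 GeneBLAzer UAS-bla HEK293H cells carrying a PPARδ construct were exposed to compounds at 37 °C. Beta-lactamase activity was read by FRET fluorescence after 2 h at room temperature with LiveBLAzer B/G substrate.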
For `CC(C)c1ccc2c(C(C)C)cc(C(C)C)c(S(=O)(=O)O)c2c1`, the “activation” value was 3.86% [at 81.1 µM]. For `Cc1cc(C)c(S(=O)(=O)O)cc1N=Nc1cc(S(=O)(=O)O)c2ccccc2c1O`, the “activation” value was 1.75%. With `OCCC1CCCCN1` (stereo unspecified) the “activation” value was -2.8% [at 81.1 µM]. With `CC1(C)CCC(C)(C)c2cc(NC(=O)c3ccc(C(=O)O)cc3)ccc21` the “activation” value was 0.663%. For `CC(=O)N(O)CCCCCNC(=O)CCC(=O)N(O)CCCCCNC(=O)CCC(=O)N(O)CCCCCN`, the “activation” value was 1%. For `Cl/C(=C\n1cncn1)c1ccc(Cl)cc1Cl`, the “activation” value was 4.66%. For `CC(C)CC=O`, the “activation” value was -1.26%. For `CN(C)CCCOc1nn(Cc2ccccc2)c2ccccc12`, the “activation” value was -7.88%. For `FC(F)(F)C(F)(F)C(F)(F)C(F)(F)C(F)(F)C(F)(F)CCI`, the “activation” value was -1.99%. With `O=C(Cl)c1c(Cl)cccc1Cl` the “activation” value was -0.495% [at 81.1 µM]. In the case of `CC(=O)CC(=O)c1ccccc1`, the “activation” value is reported as -1.1% [at 81.1 µM]. In the case of `CC(=O)O[C@@H]1C(=O)O[C@@H]2[C@H]1OC(=O)[C@@H]2OC(C)=O`, the “activation” value is reported as 2.91%. With `C#CCOC(=O)[C@@H](C)Oc1ccc(Oc2ncc(Cl)cc2F)cc1` the “activation” value was -4.98%. For `CCOC(=O)C1=NN(c2ccccc2)C(=O)C1`, the “activation” value was -5.96%. In the case of `CCCCCCOC(=O)CCC`, the “activation” value is reported as -3.28%. With `CCCCCc1ccc(N)cc1` the “activation” value was 1.54%. With `CN1CCN(C2=Nc3ccccc3Sc3ccc(Cl)cc32)CC1` the “activation” value was -5.09%. In the case of `CCN(CC)CCc1nc(-c2ccccc2)no1`, the “activation” value is reported as -2.58%. In the case of `COCCO`, the “activation” value is reported as -2.07%. With `Nc1ccc(C(=O)Nc2ccccc2N)cc1` the “activation” value was -1.55%. In the case of `O=C(O)Cc1sc(-c2ccccc2)nc1-c1ccc(Cl)cc1`, the “activation” value is reported as -6.22%. For `CC(C)CCCCCCOC(=O)c1ccc(C(=O)OCCCCCCC(C)C)c(C(=O)OCCCCCCC(C)C)c1`, the “activation” value was 3.84%. For `Cc1ccc2c(ccc3ccccc32)c1`, the “activation” value was 1.27% [at 81.1 µM]. For `CN(C)CCCNCCCN`, the “activation” value was -2.09%. For `OC(CCN1CCCCC1)(c1ccccc1)C1CCCCC1` (stereo unspecified), the “activation” value was -4%. With `CC(=O)[C@@]1(O)CC[C@H]2[C@@H]3C[C@H](C)C4=CC(=O)CC[C@]4(C)[C@H]3CC[C@@]21C` the “activation” value was -1.13%. With `N#Cc1c(F)cccc1F` the “activation” value was -1.35%.
